Measurements as given in PubChem BioAssay AID720690 (Broad Institute, 2013).
Measured potencies and affinities stand elsewhere. Active and inactive are the calls of the source.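 The calls were made as follows: active = every repeat run showing a signal drop whose fitted half-maximal concentration is at most twice the top tested concentration; inconclusive = repeat runs disagree, or flat partial drop, or poor fit; inactive = the rest.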

Test: HEK293T cytotoxicity, dose response, cytotoxicity control for miR-122 modulator project, cell-based, activator set, cherry-pick (AID 720690)

Row | SMILES | outcome
1 | CNC(=O)C[C@H]1CC[C@H]2[C@@H](COc3ccc(NC(=O)C4CC4)cc3C(=O)N2C)O1 | inactive
2 | CC(C)C#Cc1ccc2c(c1)O[C@H](CN(C)C(=O)c1ccncc1)[C@H](C)CN([C@@H](C)CO)S2(=O)=O | inactive
3 | COCC(=O)Nc1ccc2c(c1)C(=O)N(C)[C@@H]1CC[C@@H](CC(=O)NC3CCCC3)O[C@H]1CO2 | inactive
4 | C/C=C/c1ccc([C@H]2[C@@H](CNC(=O)CC)N(Cc3ccccn3)[C@H]2CO)cc1 | inactive
5 | Cc1ccc(-n2ncc(C(=O)Nc3cc(Cl)ccc3C)c2C2CCNCC2)cc1C | inactive
6 | O=C(c1cccnc1)N1C[C@H]2[C@@H](c3ccccc31)[C@H](CO)N2C(=O)Nc1ccccc1Cl | inactive
7 | COc1cccc(COc2cc3ccccc3nc2C)c1 | inactive
8 | Cn1c(-c2ccc(N)cc2)nc2ccccc21 | inactive
9 | CCN(CC)CCOc1cccc(C(C)C)c1 | inactive
10 | O=C(c1ccco1)N1CCN(C2CC(=O)N(c3ccccc3)C2=O)CC1 (stereo not drawn) | inactive
11 | COc1ccc(CNC(=O)C[C@H]2CC[C@H]3[C@H](COc4ccc(NC(=O)C(C)C)cc4C(=O)N3C)O2)cc1 | inactive
12 | CCCNC(=O)N1C[C@@H]2[C@H](c3ccccc31)[C@@H](CO)N2C(=O)C1CCOCC1 | inactive
13 | COCC(=O)NC[C@@H]1[C@H](c2ccc(C3=CCCC3)cc2)[C@H](CO)N1C(=O)C1CC1 | inactive
14 | C/C=C/c1ccc([C@@H]2[C@@H](CO)N[C@@H]2CN(CC)C(=O)CN2CCOCC2)cc1 | inactive
15 | O=C(c1ccccc1)N1C[C@H]2[C@@H](c3ccccc31)[C@@H](CO)N2C(=O)CN1CCOCC1 | inactive
16 | CCC(=O)N1[C@H](CN(C)C(C)=O)[C@H](c2ccc(-c3cccnc3)cc2)[C@@H]1CO | inactive
17 | CC(C)C(=O)Nc1ccc2c(c1)C(=O)N(C)[C@H]1CC[C@@H](CC(=O)NCCCN(C)C)O[C@H]1CO2 | inactive
18 | CN1C[C@@H]2[C@H](c3ccccc31)[C@@H](CO)N2C(=O)Nc1ccccc1 | inactive
19 | COc1cccc(C(=O)Nc2ccc3c(c2)C(=O)N(C)[C@@H]2CC[C@H](CC(=O)NCc4ccc(F)cc4)O[C@@H]2CO3)c1 | inactive
20 | CCCNC(=O)Nc1ccc2c(c1)C(=O)N(C)[C@@H]1CC[C@@H](CC(=O)NCC3CCCCC3)O[C@H]1CO2 | inactive
21 | CO[C@@H]1CN(C)C(=O)c2cc(NC(=O)NC(C)C)ccc2OC[C@H](C)N(Cc2cncnc2)C[C@H]1C | inactive
22 | CN1C(=O)c2cc(NC(=O)c3cccs3)ccc2OC[C@@H]2O[C@@H](CC(=O)O)CC[C@H]21 | inactive
23 | CN1C(=O)c2cc(NC(=O)C3CC3)ccc2OC[C@@H]2O[C@H](CC(=O)NCCN3CCCC3)CC[C@H]21 | inactive
24 | C/C=C/c1ccc([C@@H]2[C@@H](CNC(=O)c3ccncc3)N(C(=O)CC)[C@H]2CO)cc1 | inactive
25 | C/C=C/c1ccc([C@H]2[C@@H](CO)N(C(=O)COC)[C@H]2CNC(=O)CC)cc1 | inactive
26 | COCC(=O)N(C[C@H]1[C@H](c2ccccc2)[C@H](CO)N1C(=O)NC(C)C)C(C)C | inactive

Row | SMILES | outcome
27 | CCN(C[C@H]1[C@H](c2ccccc2)[C@@H](CO)N1C(=O)C1CC1)C(=O)NC1CCCC1 | inactive
28 | C[C@H](CO)N1C[C@H](C)[C@H](CN(C)C(=O)C2CCC2)Oc2cc(-c3ccc(C(=O)N(C)C)cc3)ccc2S1(=O)=O | inactive
29 | COCC(=O)N1[C@@H](CO)[C@@H]2c3ccccc3N(C(=O)C3CC3)C[C@@H]21 | inactive
30 | CNC(=O)C[C@@H]1CC[C@H]2[C@@H](COc3ccc(NC(=O)c4cccc(OC)c4)cc3C(=O)N2C)O1 | inactive
31 | N#Cc1ccc(C(=O)Nc2ccc(N3CCN(C(=O)c4ccco4)CC3)cc2)c(F)c1 | inactive
32 | CC(=O)N1[C@H](CN(C(=O)c2ccc(F)cc2)C(C)C)[C@H](c2ccccc2)[C@@H]1CO | inactive
33 | COc1ccc(C#Cc2ccc3c(c2)O[C@@H](CN(C)C(=O)CN2CCOCC2)[C@@H](C)CN([C@H](C)CO)S3(=O)=O)cc1 | inactive
34 | CCN(C[C@H]1N[C@H](CO)[C@H]1c1ccc(C2=CCCC2)cc1)C(=O)c1cccnc1 | inactive
35 | COc1ccc(-c2ccc(C#N)c(OC(=O)c3c(Cl)cccc3Cl)n2)cc1 | inactive
36 | CCCC(=O)Nc1ccc2c(c1)C(=O)N(C)[C@H]1CC[C@H](CC(=O)NCCN3CCCCC3)O[C@@H]1CO2 | inactive
37 | O=C(Nc1ccc(Cl)c(C(F)(F)F)c1)c1ccco1 | inactive
38 | O=C(c1cccc(F)c1)N1C[C@@H]2[C@H](c3ccccc31)[C@H](CO)N2C(=O)Cc1ccccc1 | inactive
39 | COc1ccc(C(=O)N2C[C@H]3[C@@H](c4ccccc42)[C@@H](CO)N3C(=O)Cc2ccccn2)cc1 | inactive
40 | CSc1cccc(NS(=O)(=O)c2ccccc2)c1 | inactive
41 | COCC(=O)N(C[C@H]1N[C@@H](CO)[C@@H]1c1ccc(C2=CCCC2)cc1)C(C)C | inactive
42 | O=C(NC[C@H]1[C@H](c2ccccc2)[C@@H](CO)N1Cc1ccccn1)C1CC1 | inactive
43 | COCC(=O)N1C[C@H]2[C@@H](c3ccccc31)[C@H](CO)N2C(=O)Nc1ccccc1Cl | inactive
44 | COCCN(C[C@@H]1[C@@H](c2ccccc2)[C@H](CO)N1C(=O)C1CC1)C(C)=O | inactive
45 | OC(c1cc(C(F)(F)F)nc2c(Cl)cc(Cl)cc12)C1CCCCN1 (stereo not drawn) | inactive
46 | CC(=O)N1[C@H](CO)[C@@H](c2ccccc2)[C@H]1CN(C(=O)NC(C)C)C1CCCC1 | inactive
47 | C[C@@H]1CN([C@H](C)CO)C(=O)c2cccc(NC(=O)c3ccc(-c4nccs4)cc3)c2O[C@H]1CN(C)S(=O)(=O)c1ccc(F)cc1 | inactive
48 | COC(=O)C[C@H]1CC[C@H]2[C@H](COc3ccc(NS(=O)(=O)c4ccc(F)cc4)cc3C(=O)N2C)O1 | inactive
49 | CN1C(=O)c2cc(NC(=O)Nc3ccccc3F)ccc2OC[C@@H]2O[C@@H](CC(=O)NCc3ccc(-c4ccccc4)cc3)CC[C@H]21 | inactive
50 | O=C(CN1CCN(c2nc(-c3ccccc3)cs2)CC1)Nc1ccc2c(c1)OCO2 | inactive
51 | CN1C(=O)c2cc(NC(=O)c3cccc(F)c3)ccc2OC[C@H]2O[C@H](CC(=O)NC3CCC3)CC[C@@H]21 | inactive
52 | O=C(N/N=C/c1ccco1)c1cccc(N2CCCC2=O)c1 | inactive

Row | SMILES | outcome
53 | Cc1cccc(NC(=O)C[C@H]2CC[C@H]3[C@@H](COc4ccc(NC(=O)NC(C)C)cc4C(=O)N3C)O2)c1 | inactive
54 | COc1cccc(CNC(=O)C[C@H]2CC[C@@H]3[C@H](COc4ccc(NC(C)=O)cc4C(=O)N3C)O2)c1 | inactive
55 | CN1C(=O)c2cc(NC(=O)c3cccc(F)c3)ccc2OC[C@H]2O[C@H](CC(=O)NC3CCC3)CC[C@H]21 | inactive
56 | COCC(=O)N1[C@H](CO)[C@H]2c3ccccc3N(C(=O)C3CC3)C[C@H]21 | inactive
57 | CC(C)NC(=O)N1C[C@@H]2[C@H](c3ccccc31)[C@H](CO)N2Cc1ccccc1 | inactive
58 | COCC(=O)Nc1ccc2c(c1)C(=O)N(C)[C@@H]1CC[C@@H](CC(=O)NCc3ccc(OC)cc3)O[C@H]1CO2 | inactive
59 | CO[C@H]1CN(C)C(=O)c2cc(NC(C)=O)ccc2OC[C@@H](C)N(C(=O)c2ccccn2)C[C@H]1C | inactive
60 | CN1C(=O)c2cc(NC(=O)Nc3ccccc3Cl)ccc2OC[C@H]2O[C@H](CC(=O)O)CC[C@H]21 | inactive
61 | COc1ccc(C#Cc2ccc([C@@H]3[C@@H](CO)N4CCCCN(C(=O)Nc5ccccc5)C[C@H]34)cc2)cc1 | inactive
62 | Cc1cccc(NC(=O)Nc2ccc3c(c2)C(=O)N(C)[C@H]2CC[C@H](CC(=O)O)O[C@H]2CO3)c1 | inactive
63 | CCNC(=O)C[C@@H]1CC[C@H]2[C@H](COc3ccc(NC(=O)c4cccc(C(F)(F)F)c4)cc3C(=O)N2C)O1 | inactive
64 | Cc1cccc(NC(=O)c2sc3nc(-c4ccc(F)cc4)cn3c2C)n1 | inactive
65 | O=C(Nc1ccccc1)N1C[C@@H]2[C@H](c3ccccc31)[C@H](CO)N2C(=O)c1ccncc1 | inactive
66 | CNC[C@@H]1Oc2cc(C#CC3CCCC3)ccc2S(=O)(=O)N([C@@H](C)CO)C[C@@H]1C | inactive
67 | C/C=C/c1ccc([C@@H]2[C@@H](CO)N(S(C)(=O)=O)[C@H]2CN(C)C(=O)CC)cc1 | inactive
68 | COc1cccc(C(=O)Nc2ccc3c(c2)C(=O)N(C)[C@H]2CC[C@H](CC(=O)NCc4ccc(F)cc4)O[C@H]2CO3)c1 | inactive
69 | COc1ccc(-c2nc(NC(=O)CSc3nnc(C)s3)ns2)cc1 | inactive
70 | CCCNC(=O)C[C@H]1CC[C@H]2[C@H](COc3ccc(NC(=O)c4ccc(C(F)(F)F)cc4)cc3C(=O)N2C)O1 | inactive
71 | CCC(=O)N1[C@@H](CO)[C@@H](c2ccccc2)[C@@H]1CN(C(C)C)S(C)(=O)=O | inactive
72 | CN1C(=O)c2cc(NC(=O)c3ccc4c(c3)OCO4)ccc2OC[C@H]2O[C@@H](CC(=O)O)CC[C@@H]21 | inactive
73 | CCC(=O)Nc1ccc2c(c1)C(=O)N(C)[C@@H]1CC[C@H](CC(=O)Nc3cccc(OC)c3)O[C@@H]1CO2 | inactive
74 | COCC(=O)N(C)C[C@H]1Oc2cc(-c3ccc(C#N)cc3)ccc2S(=O)(=O)N([C@H](C)CO)C[C@H]1C | inactive
75 | CC(C)NC(=O)N1C[C@@H]2[C@H](c3ccccc31)[C@@H](CO)N2C(=O)c1cccnc1 | inactive
76 | C/C=C/c1ccc([C@H]2[C@@H](CO)N(C(=O)C3CC3)[C@H]2CN(C)C(=O)CC2CC2)cc1 | inactive
77 | COCC(=O)Nc1ccc2c(c1)C(=O)N(C)[C@@H]1CC[C@@H](CC(=O)OC)O[C@@H]1CO2 | inactive
78 | CC(=O)c1cccc(S(=O)(=O)NCC2CCCCC2)c1 | inactive
